Biological target: Shiga toxin 2 (Escherichia coli O157:H7) (UniProt P09385+P09386)
Assay: E. coli 0.157:H7 Shiga Toxin SOP - stx2 screening assay
Type: functional
Parameters: scale not given: direction of the effect not stated beside the values
Details: 30 µM

Row | SMILES | Percent Effect [%]
1 | O=C(Cc1ccccc1)N1CCC2(CC(=O)N(c3ccsc3)C2)C1 (stereo not given) | -10.4
2 | CCc1noc(C)c1C(=O)N1CCCC1Cn1nc(C)cc1C (stereo not given) | 27.6
3 | O=c1ccc(-c2cccs2)nn1CN1CCN(Cc2ccccc2)CC1 | 9.12
4 | COCCc1noc(CNC2CCc3nc(C(C)C)nn3C2)n1 (stereo not given) | 9.38
5 | CCC(CC)c1cc(CNC(=O)N2CCOC(C)C2)on1 (stereo not given) | -11.9
6 | NS(=O)(=O)c1ccc(NC(=O)CSc2ccc3c(c2)CCC3)cc1 | -78.8
7 | O=C(c1ccn(-c2cccc(F)c2)n1)N1CCCC(n2cccn2)C1 (stereo not given) | 1.81
8 | Cc1ccc(C(=O)N2CCO[C@H]3[C@@H](OCc4ccccn4)CC[C@@H]32)o1 | -6.16
9 | Cc1nc(C)n(CC2CCCN(CC(=O)Nc3c(C)n[nH]c3C)C2)n1 (stereo not given) | 32.2
10 | CN1CCCn2c(nc(CNC(=O)c3ccsc3)cc2=O)C1 | -9.45
11 | O=C(c1cc(C2CC2)[nH]n1)N1CCN(Cc2ccsc2)CC1 | -27.3
12 | COc1cccc(-n2nnc(C(=O)N3CCCC3)c2C)c1 | 5.03
13 | Cc1cc(C)c(CNC(=O)NCC(O)c2cccc(F)c2)c(=O)[nH]1 (stereo not given) | 28.2
14 | COCCOc1ccc(NC(=O)N2CCCC2c2cc(C)no2)cn1 (stereo not given) | 25.9
15 | CN1CCOC(CNCc2coc(-c3cccs3)n2)C1 (stereo not given) | -17.6
16 | CCc1nccc(CN2CCCC(c3nn(C)c(=O)n3CC)C2)n1 (stereo not given) | 10.8
17 | CS(=O)(=O)c1ccc(NC(=O)N2CCc3sccc3C2)cn1 | -38
18 | Cc1cccc(-c2ccc3nc(C4CCN(CC5CC5)CC4)nn3c2)c1 | -31.4
19 | Cc1cnn(CC2CN(CC(=O)Nc3sccc3C#N)CCO2)c1 (stereo not given) | 27.5
20 | CCc1noc(C(C)N2CCC(C(=O)Nc3cnn(CC)c3)CC2)n1 (stereo not given) | -12.4

Row | SMILES | Percent Effect [%]
21 | O=C(NCCc1nnc2n1CCC2)NC1(c2cccc(F)c2)CC1 | -25
22 | OCC1CCCCN1c1ccc(-c2nc(-c3ccccc3F)no2)cn1 (stereo not given) | -36.1
23 | O=C(NCc1ccccc1)[C@H]1C[C@@H]2CN(S(=O)(=O)C3CC3)C[C@H]1O2 | 2.32
24 | CC(=O)Nc1nc(C(=O)NC(C)c2ccc3c(c2)OCCO3)cs1 (stereo not given) | 7.36
25 | CCn1cnnc1CNC(=O)NC(C)c1cccs1 (stereo not given) | -10.2
26 | CCOc1cccc(NS(=O)(=O)c2cc(C)c(C(=O)O)s2)c1 | -10.3
27 | CN(Cc1ccc2c(c1)OCCO2)C(=O)Cn1cccnc1=O | -20.6
28 | CCC1=N[C@@]2(CC[C@@H]3CN(S(=O)(=O)CC(C)C)C[C@@H]32)C(=O)N1C | -1.16
29 | NS(=O)(=O)CCNC(=O)C1(c2ccc(Br)cc2)CC1 | -28.2
30 | Cc1cnc(CN2CCCC(c3cc(C(F)(F)F)[nH]n3)C2)cn1 (stereo not given) | 7.14
31 | CCc1nccn1C1CCCN(C(=O)Cc2ccc(OC)c(F)c2)C1 (stereo not given) | 4.47
32 | CC(=O)Nc1nc(CN2CCCC2Cn2cncn2)cs1 (stereo not given) | -44
33 | O=C(NCCOc1ccc2c(c1)OCO2)C1CC(=O)N(CC2CC2)C1 (stereo not given) | 24.2
34 | Cc1cccc(C(=O)N(C)Cc2cc(Br)cs2)n1 | -8.77
35 | NC(=O)C1CCN(C(=O)c2cccc(CN3CCOCC3)c2)CC1 | 3.51
36 | CN1CCC/C1=N\S(=O)(=O)c1ccc(NC(=O)c2cccs2)cc1 | -166
37 | COc1cc(C(=O)NC(CC(=O)O)c2cccs2)cc(Cl)c1OC (stereo not given) | -19.3
38 | COCC1CC2(CCN(Cc3cnn(C)c3)CC2)CN1c1ncccn1 (stereo not given) | -22.6
39 | CNC(=O)CN1CCCC12CCN(C(=O)c1ccsc1)CC2 | -0.413
40 | Cc1ccc(S(=O)(=O)N2CCc3nc(C4CCNCC4)ncc3C2)cc1 | 8.71
